Compound activity deposited in PubChem by ICCB-Longwood Screening Facility, Harvard Medical School.
A selection: hits, their analogues and other compounds. The true share with any hit is near 1.4%.
Mtb MbtI inh = blocks the Mycobacterium tuberculosis siderophore enzyme MbtI | inhibition, % (test concentration not listed) | hit rate 0.89% among 100,000 | AID 493033 | purified MbtI enzyme, fluorescence intensity read-out; in the data active = inhibition mostly above about 56%, no sharp cut-off; inactive = mostly below about 77%
MenB inh = blocks the Mycobacterium tuberculosis MenB enzyme | MenB enzyme assay, absorbance read-out | inhibition, % (concentration not given with the values) | AID 540299 | hit rate 0.43% among 100,000 | P9WNP5; in the data active = inhibition above about 21%, passing the limit was not always enough
Polio RdRp inh = inhibitors of poliovirus RNA polymerase binding and polymerization | P03300 | poliovirus polymerase elongation, fluorescence polarization; active compounds read low | % elongation, % (compound at 16.7 µg/mL) | hit rate 0.66% among 150,000; in the data active = % elongation below about 90%
Target sequence (P03300 1749-2209 limits assumed): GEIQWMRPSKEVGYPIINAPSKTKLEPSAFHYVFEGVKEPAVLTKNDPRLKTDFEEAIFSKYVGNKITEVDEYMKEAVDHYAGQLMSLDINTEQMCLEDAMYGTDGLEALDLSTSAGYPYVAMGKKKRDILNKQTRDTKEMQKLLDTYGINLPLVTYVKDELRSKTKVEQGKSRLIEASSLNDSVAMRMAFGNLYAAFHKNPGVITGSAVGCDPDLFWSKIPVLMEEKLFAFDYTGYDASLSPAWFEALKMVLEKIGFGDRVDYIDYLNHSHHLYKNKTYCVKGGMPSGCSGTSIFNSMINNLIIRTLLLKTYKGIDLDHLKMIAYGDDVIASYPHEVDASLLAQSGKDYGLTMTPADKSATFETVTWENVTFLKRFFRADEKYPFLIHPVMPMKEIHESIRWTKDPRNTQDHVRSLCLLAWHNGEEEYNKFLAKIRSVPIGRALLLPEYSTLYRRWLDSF
AID504770 = growth inhibitors of E. coli YBA685 in a screen for V. cholerae RctB (chromosome II replication) inhibitors | E. coli YBA685 rctB-dependent plasmid, OD600 growth, 3 h; active compounds read low | z-score (concentration not given with the values) | hit rate 0.27% among 130,000 | AID 504770; in the data active = z-score below about -2, passing the limit was not always enough
The depositor's hits bear a star; ! = a repeat was not active.

Screening c1ccc(CCn2nnnc2C(c2cccnc2)N2CCCCC2)cc1 (configuration not stated) returned Mtb MbtI inh -9.4, MenB inh -12.5, Polio RdRp inh 104.0 and AID504770 -0.65.
`Cn1c(=O)c(C2=NS(=O)(=O)c3ccccc3N2)c(O)c2ccccc21` gave Mtb MbtI inh -4.5, MenB inh 32.8*, Polio RdRp inh 99.0 and AID504770 0.
Screening Cc1[nH]c2ccccc2c1C(=O)CN1CCN(S(=O)(=O)/C=C/c2ccccc2)CC1 returned Mtb MbtI inh 3.1, MenB inh -25.2, Polio RdRp inh 104.0 and AID504770 -0.75.
Screening N#Cc1cnc(Nc2ccccc2)nc1 returned AID504770 -0.65.
Screening CC1=CC(=O)C(CCCCCC2=CC(=O)C(C)=CC2=O)=CC1=O returned Mtb MbtI inh 94.7*, MenB inh 6.5, Polio RdRp inh 103.0 and AID504770 1.3.
Screening COCCNC(=S)N1CCn2c1nc1ccccc12 returned Mtb MbtI inh 84.5*, MenB inh -2.6, Polio RdRp inh 91.0 and AID504770 0.1.
For CC1=NOC(=O)/C1=C/c1ccc(O)cc1 the results were Mtb MbtI inh 92.3*, MenB inh -38.1, Polio RdRp inh 99.0 and AID504770 -1.9.
For Brc1ccc(NCc2ccco2)cc1 the results were Mtb MbtI inh -21.6, MenB inh 1.2, Polio RdRp inh 102.0 and AID504770 0.2.
`O=C(Nc1ccc(Cl)cc1)Nc1cc(C(=O)NC2CC2)ccc1N1CC2CC(C1)c1cccc(=O)n1C2` (configuration not stated) gave Mtb MbtI inh -0.9, MenB inh -23.2, Polio RdRp inh 102.0 and AID504770 -0.25.
For CSC(N)=Nc1ccc(Cl)cc1 the results were AID504770 -2.55*!.
`CC1Sc2ccc(C(F)(F)F)cc2NC1=O` (configuration not stated) gave AID504770 0.5.
`COC(=O)c1cc(-c2ccco2)nc2c1cnn2Cc1ccc2c(c1)OCO2` gave Mtb MbtI inh -28.5, MenB inh 3.0, Polio RdRp inh 71.0* and AID504770 0.1.
Screening CCCC(C)C1C(C#N)=C(N)Oc2cc(N)ccc21 (configuration not stated) returned Mtb MbtI inh 7.8, MenB inh -2.1, Polio RdRp inh 106.0 and AID504770 0.6.
Screening CC(C)N1CSC(=S)N(C(C)C)C1 returned Mtb MbtI inh -7.8, MenB inh -5.3, Polio RdRp inh 64.0* and AID504770 -4*.
Screening CC1(C)CC(=O)C=C(NNc2ccccn2)C1 returned Mtb MbtI inh 58.2*, MenB inh -78.2, Polio RdRp inh 101.0 and AID504770 -0.55.
Screening CC(Sc1nc(C2CC2)n(-c2ccccc2)n1)C(=O)NC(C)(C#N)C(C)C (configuration not stated) returned Mtb MbtI inh -9.9, MenB inh -2.6, Polio RdRp inh 104.0 and AID504770 0.1.
O=C(NCc1ccccc1)NC1(C(=O)NCC2CCCO2)CCCCC1 (configuration not stated) was read as Mtb MbtI inh -6.9, MenB inh -23.4, Polio RdRp inh 102.0 and AID504770 -0.95.
Screening O=C(COC(=O)c1cc(NS(=O)(=O)c2cccs2)ccc1O)NC1CCCC1 returned Mtb MbtI inh 3.1, MenB inh -18.8, Polio RdRp inh 107.0 and AID504770 0.05.
For CNc1nc(-c2ccc3c(c2)CCN3C(=O)C(C)C)cs1 the results were Mtb MbtI inh 14.1, MenB inh 35.4*, Polio RdRp inh 103.0 and AID504770 1.9.
CCOC(=O)c1c(-c2ccccc2)csc1NC(=O)c1cc(-c2cccc(OC)c2)on1 was read as Polio RdRp inh 71.0*.
`N/N=C1\C(=N/O)CCc2nonc21` gave Mtb MbtI inh 2.8, MenB inh -2.3, Polio RdRp inh 105.0 and AID504770 -0.95.
CCOC(=O)C(C#N)=C1C2CC3CC(C2)CC1C3 was read as AID504770 -0.15.
CCc1c(C)sc2[nH]c(=S)n(CC)c(=O)c12 was read as Mtb MbtI inh 59.7, MenB inh -30.0, Polio RdRp inh 100.0 and AID504770 3.1.
Screening c1cc(CNc2ccc(N3CCCC3)cc2)ccn1 returned Mtb MbtI inh 99.7*, MenB inh -20.2, Polio RdRp inh 99.0 and AID504770 0.5.
`CC1=CC(=O)C(CCOCCC2=CC(=O)C(C)=CC2=O)=CC1=O` gave Mtb MbtI inh 100.0*, MenB inh -3.9, Polio RdRp inh 101.0 and AID504770 0.75.
`CCOC(=O)c1c(C)c(C)c(C)[nH]c1=S` gave Mtb MbtI inh 90.6*, MenB inh -3.9, Polio RdRp inh 101.0 and AID504770 -0.35.
For COC(=O)c1cnc(NN2C(=O)C=C(C)C2=O)nc1C(F)(F)F the results were Mtb MbtI inh 52.9*, MenB inh -1.5, Polio RdRp inh 97.0 and AID504770 -0.55.
COc1ccc2c(c1)C(C(C#N)C#N)c1c(nc(N)c(C#N)c1N)O2 (configuration not stated) was read as Mtb MbtI inh 64.3, MenB inh -25.0, Polio RdRp inh 96.0 and AID504770 -3.05*.
For CCN1CCCC1CNC(=O)Nc1cn(CC(C)C)c(=O)c2ccccc12 (configuration not stated) the results were Mtb MbtI inh -27.9, MenB inh -9.8, Polio RdRp inh 100.0 and AID504770 -0.3.
For COc1ccc(NC(=O)c2ccc(COc3cccc(C)c3)o2)cc1 the results were Mtb MbtI inh 2.0, MenB inh 23.2, Polio RdRp inh 102.0 and AID504770 1.75.
For CCOC(=O)c1c(NC(=O)c2cc(-c3ccc(OC)cc3)on2)sc(C)c1C the results were Polio RdRp inh 84.0*.
For O=C(Cc1cccs1)Oc1ccc2oc3ccccc3c2c1 the results were Mtb MbtI inh -3.0, MenB inh -12.7, Polio RdRp inh 103.0 and AID504770 0.
Brc1csc(CNCCc2ccco2)c1 was read as Mtb MbtI inh 9.4, MenB inh 7.7, Polio RdRp inh 86.0* and AID504770 -0.3.
`COc1ccc(C2CC(=O)N3CN(C4CCCCC4)CSC3=C2C#N)c(OC)c1` (configuration not stated) gave Polio RdRp inh 54.0*.
CN=c1scc(-c2ccc(OC(F)F)cc2)n1/N=C/c1ccc(O)cc1 was read as Mtb MbtI inh -0.8, MenB inh -39.0, Polio RdRp inh 109.0 and AID504770 0.35.
`C=C(C)CN(CC)C(=O)CSc1nc2ncc(Cl)cc2[nH]1` gave Mtb MbtI inh 64.7, MenB inh -18.9, Polio RdRp inh 88.0* and AID504770 0.25.
For COC(=O)/C=C1\SC(NC(=O)c2ccccc2)NC1=O (configuration not stated) the results were Mtb MbtI inh 9.4, MenB inh -5.0, Polio RdRp inh 97.0 and AID504770 -0.35.
O=C1N=C(c2ccccc2)S/C1=C\c1cccs1 was read as Mtb MbtI inh 99.9*, MenB inh -84.8, Polio RdRp inh 97.0 and AID504770 0.05.
For O=C1CC(CSc2nnnn2-c2ccccc2)=NN1c1ccccc1 the results were Mtb MbtI inh -4.9, MenB inh -65.6, Polio RdRp inh 100.0 and AID504770 -1.
For COc1cccc(N(CCN2C(=O)c3ccccc3C2=O)C(=O)C(C)C)c1 the results were Mtb MbtI inh 35.2, MenB inh 5.4, Polio RdRp inh 104.0 and AID504770 1.
For Cc1ccccc1N=Cc1sc2ccccc2c1O the results were Mtb MbtI inh -4.0, MenB inh -15.6, Polio RdRp inh 75.0 and AID504770 0.9.
`NC1=NC(=O)C(C(=O)NC2(C(F)(F)F)Oc3cc(Cl)c(Cl)cc3O2)S1` (configuration not stated) gave Mtb MbtI inh 92.2*, MenB inh 0.3, Polio RdRp inh 105.0 and AID504770 0.25.
